# Source: PubChem BioAssay (NCATS)
# Results filed as inconclusive are left out. Activity calls are given as the source filed them. Unless noted, calls follow the shape of the dose curve; as a rule, active = well fitted curve in the direction sought with a large enough effect; inconclusive = small, poorly fitted or top-dose-only effect, or another doubt; inactive = no such curve, though single readings can be large; an effect the other way counts as inactive or inconclusive.
# Tests used:
# [1] = Quantitative High-Throughput drug screen in 47 multiple myeloma cell lines against the NCATS MIPE library collection: XG1_PLB cell viability assay (AID 1919866); also: nearly all actives have a fitted effect of over 35% in size
# Procedure, shortened: (§1)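 ATP-based CellTiter-Glo luminescence after 48 h drug exposure (37 °C, 5% CO2) of 500 myeloma cells per well. DMSO-only wells set 100% viability, media-only wells 0%; MIPE 4.0 library added by pin tool.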
# [2] = Quantitative High-Throughput drug screen in 47 multiple myeloma cell lines against the NCATS MIPE library collection: VP6_DJ cell viability assay (AID 1919867); also: nearly all actives have a fitted effect of over 40% in size
# Procedure, shortened: as §1
# [3] = Quantitative High-Throughput drug screen in 47 multiple myeloma cell lines against the NCATS MIPE library collection: UTMC2_PLB cell viability assay (AID 1919868); settings: CellTiter-Glo ATP luminescence, 48 h; viability (% of DMSO control): at 45.8 µM (top of the series) unless noted; also: nearly all actives have a fitted effect of over 55% in size
# Procedure, shortened: as §1
# [4] = Quantitative High-Throughput drug screen in 47 multiple myeloma cell lines against the NCATS MIPE library collection: PE2_PLB cell viability assay (AID 1919869); also: nearly all actives have a fitted effect of over 35% in size
# Procedure, shortened: as §1
# [5] = Quantitative High-Throughput drug screen in 47 multiple myeloma cell lines against the NCATS MIPE library collection: PCM6_Riken cell viability assay (AID 1919870); also: nearly all actives have a fitted effect of over 30% in size
# Procedure, shortened: as §1
# [6] = Quantitative High-Throughput drug screen in 47 multiple myeloma cell lines against the NCATS MIPE library collection: RPMI8226_ATCC cell viability assay (AID 1919871); also: nearly all actives have a fitted effect of over 30% in size
# Procedure, shortened: as §1
# [7] = Quantitative High-Throughput drug screen in 47 multiple myeloma cell lines against the NCATS MIPE library collection: OPM2_DSMZ cell viability assay (AID 1919872); also: nearly all actives have a fitted effect of over 30% in size
# Procedure, shortened: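 Steps: seed 500 cells per well; pin-transfer MIPE 4.0 library; incubate 48 h at 37C, 5% CO2, humidified; add CellTiter-Glo, 5 min room temperature; read luminescence.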
# [8] = qHTS drug screen for cell cycle checkpoint inhibitors in PARPi-resistant BRCA-mutant ovarian cancer cell lines. (AID 1963452; calls by dose curve); settings: PEO1/OlaR viability, CellTiter-Glo luminescence, 96 h; for Z-AUC: stronger effect = lower value
# Procedure, shortened: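 PEO1, PEO4 and PEO1/OlaR ovarian cancer cells, 600 per well, exposed 96 h at 37C to a dilution series. Viability read by CellTiter-Glo luminescence, normalized to DMSO and empty wells; activity summarized as Z-AUC.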
# [9] = Quantitative High-Throughput drug screen in 47 multiple myeloma cell lines against the NCATS MIPE library collection: KMS11_JCRBsus cell viability assay (AID 1919873); also: nearly all actives have a fitted effect of over 50% in size
# Procedure, shortened: as §1
# [10] = Quantitative High-Throughput drug screen in 47 multiple myeloma cell lines against the NCATS MIPE library collection: KMS28BM_JCRB cell viability assay (AID 1919874); also: nearly all actives have a fitted effect of over 35% in size
# Procedure, shortened: as §1
# [11] = qHTS profiling for inhibitors of Plasmodium falciparum proliferation (AID 504749); also: nearly all actives have a fitted effect of over 60% in size; settings: P. falciparum in erythrocytes, SYBR Green DNA, 72 h
# Procedure, shortened: (§2)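 SYBR Green fluorescence of parasite DNA, read after lysis and overnight dark incubation, measured growth over 72 h in erythrocyte culture at 0.3% parasitemia and 2.5% hematocrit. Data normalised to DMSO and 0.29 uM artemisinin, with plate-drift correction.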
# 3D7 = experiment: as above; settings: P. falciparum in erythrocytes, SYBR Green DNA, 72 h; series mostly up to 28.7 µM
# Procedure, shortened: as §2
# 7G8 = experiment: as above; settings: P. falciparum in erythrocytes, SYBR Green DNA, 72 h; series mostly up to 28.7 µM
# Procedure, shortened: as §2
# AA1029 = experiment: as above; settings: P. falciparum in erythrocytes, SYBR Green DNA, 72 h; series mostly up to 28.7 µM
# Procedure, shortened: as §2
# AS120 = experiment: as above; settings: P. falciparum in erythrocytes, SYBR Green DNA, 72 h; series mostly up to 28.7 µM
# Procedure, shortened: as §2
# ATS189 = experiment: as above; settings: P. falciparum in erythrocytes, SYBR Green DNA, 72 h; series mostly up to 28.7 µM
# Procedure, shortened: as §2
# ATS95 = experiment: as above; settings: P. falciparum in erythrocytes, SYBR Green DNA, 72 h; series mostly up to 28.7 µM
# Procedure, shortened: as §2
# C2A = experiment: as above; settings: P. falciparum in erythrocytes, SYBR Green DNA, 72 h; series mostly up to 28.7 µM
# Procedure, shortened: as §2
# CP185 = experiment: as above; settings: P. falciparum in erythrocytes, SYBR Green DNA, 72 h; series mostly up to 28.7 µM
# Procedure, shortened: as §2
# [12] = qHTS for identification of novel therapeutic agents for treatment of microphthalmiaassociated transcription factor (MiT) renal cell carcinoma (RCC) (AID 1963991; calls by dose curve); settings: CellTiter-Glo, 48 h; for Potency: active = Z-AUC below -0.8 in all three lines; for z-score: stronger effect = lower value
# Procedure, shortened: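 Three TFE3-fusion RCC cell lines (UOK109, UOK124, UOK145), 500 cells/well, were exposed to the 1912-compound MIPE 4.0 library for 48 hours at 37 C. Viability was read by CellTiter-Glo luminescence, normalised to DMSO (100%) and empty wells (0%), with 11-concentration curve fits.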
# [13] = measured here: PEO1 parental Z-AUC
# [14] = TFE3-RCC UOK109 viability, measured here: UOK109 Z-AUC
# [15] = TFE3-RCC viability, measured here: UOK124 Z-AUC
# [16] = TFE3-RCC viability, measured here: UOK145 Z-AUC
# Potency is read from the fitted curve at half-maximal effect.
smiles,measurement,setting,value
COc1cc(C(C)C)c2c(c1)S(=O)(=O)N(COc1cc(=O)n3cccc(OCCN4CCCCC4)c3n1)C2=O,Potency,[1],2090 nM (active)
same,Potency,[2],16600 nM (active)
same,Potency,[3],26400 nM (active)
same,Potency,[4],18700 nM (active)
same,Potency,[5],18700 nM (active)
same,Potency,[6],inactive
same,Potency,[7],inactive
same,Z-AUC,[8],1.15 (inactive)
same,Z-AUC,[8]; [13],1.06
same,Z-AUC,[8]; measured here: PEO4 Z-AUC,0.892
Nc1ccn([C@@H]2O[C@H](CO)[C@H](O)C2(F)F)c(=O)n1,Potency,[1],20.9 nM (active)
same,Potency,[2],526 nM (active)
same,Potency,[3],14.8 nM (active)
same,Potency,[4],332 nM (active)
same,Potency,[5],1870 nM (active)
same,Potency,[6],469 nM (active)
same,Potency,[7],inactive
same,Potency,[9],296 nM (active)
same,Potency,[10],5260 nM (active)
same,Potency,[11]; parasite line A,5620 nM (active)
same,Potency,[11]; parasite line B,316 nM (active)
same,Potency,3D7,3160 nM (active)
same,Potency,7G8,2820 nM (active)
same,Potency,AA1029,1580 nM (active)
same,Potency,AS120,3550 nM (active)
same,Potency,ATS189,3980 nM (active)
same,Potency,ATS95,5620 nM (active)
same,Potency,C2A,3980 nM (active)
same,Potency,CP185,5620 nM (active)
CC(C)c1cc(C(=O)N2Cc3ccc(CN4CCN(C)CC4)cc3C2)c(O)cc1O,Potency,[1],148 nM (active)
same,Potency,[2],148 nM (active)
same,Potency,[3],372 nM (active)
same,Potency,[4],296 nM (active)
same,Potency,[5],935 nM (active)
same,Potency,[6],264 nM (active)
same,Potency,[7],332 nM (active)
same,Potency,[9],105 nM (active)
same,Potency,[10],235 nM (active)
same,Z-AUC,[8],-1.06 (inactive)
same,Z-AUC,[8]; [13],-0.777
same,Z-AUC,[8]; measured here: PEO4 Z-AUC,-0.0282
same,Potency,[12]; TFE3-RCC UOK109 viability,418 nM (active)
same,z-score,[12]; [14],-0.923
same,z-score,[12]; [15],-0.898
same,z-score,[12]; [16],-0.85
CC1(C)CCC(c2ccc(Cl)cc2)=C(CN2CCN(c3ccc(C(=O)NS(=O)(=O)c4ccc(N[C@H](CCN5CCOCC5)CSc5ccccc5)c(S(=O)(=O)C(F)(F)F)c4)cc3)CC2)C1,Potency,[1],16600 nM (active)
same,Potency,[2],372 nM (active)
same,Potency,[3],93.5 nM (active)
same,Potency,[4],2640 nM (active)
same,Potency,[5],26.4 nM (active)
same,Potency,[6],2960 nM (active)
same,Potency,[7],18700 nM (active)
same,Potency,[10],332 nM (active)
same,Z-AUC,[8],-0.481 (inactive)
same,Z-AUC,[8]; [13],-0.554
same,Z-AUC,[8]; measured here: PEO4 Z-AUC,-1.15
CC(C)c1nn(-c2c(Cl)cccc2Cl)c2nc(Cc3ccc(OCCO)cc3)[nH]c(=O)c12,Potency,[1],187 nM (active)
same,Potency,[2],37.2 nM (active)
same,Potency,[3],93.5 nM (active)
same,Potency,[4],74.3 nM (active)
same,Potency,[5],46.9 nM (active)
same,Potency,[6],118 nM (active)
same,Potency,[7],264 nM (active)
same,Potency,[9],52.6 nM (active)
same,Potency,[10],209 nM (active)
same,Z-AUC,[8],-1.25 (inactive)
same,Z-AUC,[8]; [13],-2.35
same,Z-AUC,[8]; measured here: PEO4 Z-AUC,-1.5
same,Potency,[12]; TFE3-RCC UOK109 viability,132 nM (active)
same,z-score,[12]; [14],-2.2
same,z-score,[12]; [15],-1.63
same,z-score,[12]; [16],-2.67
COc1ccc(-c2cc3c(C)nc(N)nc3n(C3CCC(OCCO)CC3)c2=O)cn1 (stereo not drawn),Potency,[1],18.7 nM (active)
same,Potency,[2],1 nM (active)
same,Potency,[3],52.6 nM (active)
same,Potency,[4],46.9 nM (active)
same,Potency,[5],264 nM (active)
same,Potency,[6],26.4 nM (active)
same,Potency,[7],66.2 nM (active)
same,Potency,[9],7.4 nM (active)
same,Potency,[10],59 nM (active)
same,Potency,[8],490 nM (active)
same,Z-AUC,[8]; [13],-1.22
same,Z-AUC,[8]; measured here: PEO4 Z-AUC,-1.44
same,Potency,[12]; TFE3-RCC UOK109 viability,11.8 nM (active)
same,z-score,[12]; [14],-2.89
same,z-score,[12]; [15],-1.31
same,z-score,[12]; [16],-2.61
C#Cc1cccc(Nc2ncnc3cc(OC)c(OCCCCCCC(=O)NO)cc23)c1,Potency,[1],74.3 nM (active)
same,Potency,[2],296 nM (active)
same,Potency,[3],18.7 nM (active)
same,Potency,[4],93.5 nM (active)
same,Potency,[5],187 nM (active)
same,Potency,[6],1870 nM (active)
same,Potency,[7],1480 nM (active)
same,Potency,[10],33.2 nM (active)
same,Potency,[8],616 nM (active)
same,Z-AUC,[8]; [13],-1.22
same,Z-AUC,[8]; measured here: PEO4 Z-AUC,-1.32
OCc1ccc(-c2ccc(-c3ccc(CO)s3)o2)s1,Potency,[1],6620 nM (active)
same,Potency,[2],20900 nM (active)
same,Potency,[3],16600 nM (active)
same,Potency,[4],3720 nM (active)
same,Potency,[5],7430 nM (active)
same,Potency,[6],23500 nM (active)
same,Potency,[7],23500 nM (active)
same,Potency,[9],11800 nM (active)
same,Z-AUC,[8],1.64 (inactive)
same,Z-AUC,[8]; [13],1.79
same,Z-AUC,[8]; measured here: PEO4 Z-AUC,1.79
CCN1CCN(CC(=O)Nc2ccc(-c3cccc4c(=O)cc(N5CCOCC5)oc34)c3sc4ccccc4c23)CC1,Potency,[1],935 nM (active)
same,Potency,[2],469 nM (active)
same,Potency,[3],187 nM (active)
same,Potency,[4],833 nM (active)
same,Potency,[5],1480 nM (active)
same,Potency,[6],1870 nM (active)
same,Potency,[7],3720 nM (active)
same,Potency,[9],332 nM (active)
same,Potency,[10],4690 nM (active)
same,Z-AUC,[8],-1.21 (inactive)
same,Z-AUC,[8]; [13],-0.89
same,Z-AUC,[8]; measured here: PEO4 Z-AUC,-0.929
same,Potency,[12]; TFE3-RCC UOK109 viability,2640 nM (active)
same,z-score,[12]; [14],-2
same,z-score,[12]; [15],-1.8
same,z-score,[12]; [16],-2.12
CC[C@@]1(O)C(=O)OCc2c1cc1n(c2=O)Cc2cc3cc(O)ccc3nc2-1,Potency,[1],66.2 nM (active)
same,Potency,[2],418 nM (active)
same,Potency,[3],37.2 nM (active)
same,Potency,[4],264 nM (active)
same,Potency,[5],743 nM (active)
same,Potency,[6],8330 nM (active)
same,Potency,[7],3320 nM (active)
same,Potency,[9],1180 nM (active)
same,Potency,[10],209 nM (active)
same,Potency,[8],38.9 nM (active)
same,Z-AUC,[8]; [13],-3.38
same,Z-AUC,[8]; measured here: PEO4 Z-AUC,-2.58
same,Potency,[12]; TFE3-RCC UOK109 viability,1480 nM (active)
same,z-score,[12]; [14],-0.967
same,z-score,[12]; [15],-1.78
same,z-score,[12]; [16],-2.02
Nc1cc(C(F)(F)F)c(-c2cc(N3CCOCC3)nc(N3CCOCC3)n2)cn1,Potency,[1],469 nM (active)
same,Potency,[2],743 nM (active)
same,Potency,[3],264 nM (active)
same,Potency,[4],935 nM (active)
same,Potency,[5],1480 nM (active)
same,Potency,[6],526 nM (active)
same,Potency,[7],2640 nM (active)
same,Potency,[9],66.2 nM (active)
same,Potency,[10],41.8 nM (active)
same,Z-AUC,[8],-2.03 (inactive)
same,Z-AUC,[8]; [13],-1.2
same,Z-AUC,[8]; measured here: PEO4 Z-AUC,-0.609
same,Potency,[12]; TFE3-RCC UOK109 viability,662 nM (active)
same,z-score,[12]; [14],-0.856
same,z-score,[12]; [15],-0.844
same,z-score,[12]; [16],-1.62
